Bioassay records as filed in PubChem BioAssay.
The entries come from a sample that favours hits as a whole.
HT1080-NT tox: qHTS for induction of synthetic lethality in tumor cells producing 2HG: qHTS for the HT-1080-NT fibrosarcoma cell line | HT-1080-NT fibrosarcoma viability, CellTiter-Glo ATP luminescence, 48 h | Potency, µM (highest dose often 46.1 µM), without a hit: at the highest dose activity, negative = less viability, hits mostly cytotoxic | hit rate 1.6% among 360,000 | AID 686970, 2013;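 also: NT is the 2HG producing partner of a matched IDH1 knockdown line; potency is read from the fitted curve at half-maximal effect; 0% = DMSO-treated cells and -100% = media-only wells without cells; nearly all actives have a fitted effect of over 55% in size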
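Viability of the 2HG-overproducing fibrosarcoma line after 48 hours of compound exposure at 37 degrees C was determined by luminescence with CellTiter-Glo, and concentration-effect curves were then fitted and categorized.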
12-LOX inh: Primary qHTS assay for inhibitors of human arachidonate 12S-lipoxygenase (ALOX12): Round 2; Polyunsaturated fatty acid lipoxygenase ALOX12 (Homo sapiens), P18054; purified 12hLO, xylenol orange hydroperoxide absorbance; Potency, µM (highest dose often 108 µM), for the others: top-dose activity change, negative = inhibition, hits mostly inhibitors; hit rate 1.1% among 580,000; also: potency is read from the fitted curve at half-maximal effect
Target sequence (P18054 whole entry, looked up): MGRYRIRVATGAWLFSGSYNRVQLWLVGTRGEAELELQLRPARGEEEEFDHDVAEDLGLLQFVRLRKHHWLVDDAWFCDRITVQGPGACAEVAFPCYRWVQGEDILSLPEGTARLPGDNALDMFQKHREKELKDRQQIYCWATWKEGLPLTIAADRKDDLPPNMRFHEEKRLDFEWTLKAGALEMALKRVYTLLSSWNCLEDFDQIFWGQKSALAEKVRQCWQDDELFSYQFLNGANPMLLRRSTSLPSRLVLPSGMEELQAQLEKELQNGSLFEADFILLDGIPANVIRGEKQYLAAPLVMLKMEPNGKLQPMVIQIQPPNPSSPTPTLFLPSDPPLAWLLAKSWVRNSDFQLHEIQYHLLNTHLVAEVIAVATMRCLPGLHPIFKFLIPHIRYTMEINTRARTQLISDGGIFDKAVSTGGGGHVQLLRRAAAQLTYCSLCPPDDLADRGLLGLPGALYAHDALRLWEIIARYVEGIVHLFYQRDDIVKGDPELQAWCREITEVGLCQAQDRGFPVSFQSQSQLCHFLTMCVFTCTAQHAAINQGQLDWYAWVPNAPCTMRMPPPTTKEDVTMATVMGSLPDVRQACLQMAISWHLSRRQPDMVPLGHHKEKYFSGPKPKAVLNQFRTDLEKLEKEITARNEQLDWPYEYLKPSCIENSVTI
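Purified human 12hLO (150 nM final) in 25 mM Hepes, 0.01% Triton X-100, pH 7.0 was preincubated 15 min at room temperature with compound. Then 40 uM arachidonic acid was added, 30 min. Hydroperoxide was read by Fe-XO absorbance ratio 573/405 nm.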
DT40 TDP1 CPT: qHTS for Inhibitors of human tyrosyl-DNA phosphodiesterase 1 (TDP1): qHTS in cells in presence of CPT | chicken DT40 Tdp1-/-;hTDP1 cells + 20 nM CPT, ATP luminescence, 48 h | Potency, µM (top dose mostly 46.2 µM), for inactives: at the top dose activity change, negative = growth inhibition, actives largely listed as inhibitors | hit rate 12% among 420,000; also: potency is read from the fitted curve at half-maximal effect; nearly all actives have a fitted effect of over 55% in size
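Chicken DT40 Tdp1-/- cells complemented with human TDP1, 400 cells/well, exposed to compounds plus 20 nM camptothecin for at least 48 h at 37 C; viability read as ATP content by CellTiter-Glo luminescence.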
IL1B secr inh: qHTS for Inhibitors of Inflammasome Signaling: IL-1-beta AlphaLISA Primary Screen; THP-1 LPS/ATP IL-1B secretion, AlphaLISA, 16 h; hits give low values; activity change, % at 57.5 µM; hit rate 4.7% among 360,000; AID 743279, 2014; in the data active = activity change below about -50%; inconclusive = mostly about -30% to -49%
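THP-1 cells pretreated 1 hr with compounds (up to 57.5 uM final), then stimulated with LPS (250 ng/mL final) plus ATP (1.25 mM final); secreted IL-1B measured by AlphaLISA after 16 hr, decreased signal indicating inhibition.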
DT40 TDP1 no CPT: qHTS for Inhibitors of human tyrosyl-DNA phosphodiesterase 1 (TDP1): qHTS in cells in absence of CPT | DT40 Tdp1-/- hTDP1 cells, no CPT, ATP luminescence, 48 h | Potency, µM (titrated, usually from 46.2 µM), inactives show at the highest dose activity change, negative = growth inhibition, hits mostly inhibitors | hit rate 15% among 420,000 | AID 686978, 2013; also: potency is read from the fitted curve at half-maximal effect; nearly all actives have a fitted effect of over 55% in size
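Cells were dispensed at 400 per well, compounds added by pin tool, plates incubated ≥48 hr at 37 °C, then CellTiter-Glo added for 30 min at room temperature before luminescence reading. Line: DT40 Tdp1-/- complemented with hTDP1; camptothecin omitted.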
HT1080 IDH1KD tx: qHTS for induction of synthetic lethality in tumor cells producing 2HG: qHTS for the HT-1080-IDH1KD cell line. HT-1080 IDH1 knockdown viability, ATP luminescence, 48 h. Potency, µM (highest dose often 46.1 µM), inactives show top-dose activity, negative = toxicity, usual class: cytotoxic. hit rate 2% among 360,000;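 also: potency is read from the fitted curve at half-maximal effect; 0% = DMSO wells and -100% = cell-free medium wells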
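Viability of IDH1-knockdown HT-1080 fibrosarcoma cells was assessed by CellTiter-Glo after 48 h at 37 °C with titrated compound; concentration-effect curves were classified by fit quality and response size.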
* marks the source's active call; other numbers are inactive results; ? = inconclusive; nt = no result shown; [ ] = dose if it differs, or a comment. Unless noted, calls follow the shape of the dose curve; as a rule, active = well fitted curve in the direction sought with a large enough effect; inconclusive = small, poorly fitted or top-dose-only effect, or another doubt; inactive = no such curve, though single readings can be large; an effect the other way counts as inactive or inconclusive. Unless noted, % is scaled to controls: 0 for no effect and ±100 for the full control effect.

SMILES	HT1080-NT tox	12-LOX inh	DT40 TDP1 CPT	IL1B secr inh	DT40 TDP1 no CPT	HT1080 IDH1KD tx
COc1ccc(N2C(=O)c3ccccc3NC2c2cnn(-c3ccccc3)n2)c(OC)c1 (centres undefined)	nt	-23%	nt	nt	nt	nt
COc1ccc2oc(=O)c(C(=O)NCc3ccccc3)cc2c1	1%	-1%	?	-17	-10%	2%
CCC(=O)N1CCc2cc(S(=O)(=O)NCc3ccc(C)cc3)ccc21	nt	1%	23µM*	nt	18µM*	nt
Cc1ccc(SCCNC(=S)Nc2cccc(Cl)c2C)cc1	nt	32µM*	nt	nt	nt	nt
O=C(N/N=C/c1cccs1)C1COc2ccccc2O1 (centres undefined)	?	2%	?	20	16µM*	?
COc1ccc(/C=C2/CSC/C(=C/c3ccc(OC)c(OC)c3)C2=O)cc1OC	5.8µM*	-23%	4.1µM*	-117*	2.9µM*	5.8µM*
CCN1C(=O)/C(=C2/C=CC=CN2C)SC1=S	-6%	0%	-6%	0	-9%	-12%
Cc1cc(C)c2nccc(/C=C/c3ccc(N(C)C)cc3)c2c1	nt	nt	11µM*	nt	10µM*	nt
COC(=O)c1c(-c2cccs2)csc1NC(=O)c1ccc(Cl)cc1	nt	-25%	16µM*	nt	-62%	nt
COc1ccc(NC(=O)C2CCCN(c3c4c(nc5ncnn35)CCC4)C2)cc1OC (centres undefined)	10%	12%	?	7	?	0%
CCNc1ccc(C(=O)OCC)cc1NC(=O)c1cccc(N(C)C)c1	1.8µM*	1%	3.3µM*	28	2.6µM*	?
Cc1ccc(NS(=O)(=O)c2ccc(-c3cc(C)no3)cc2)c(Br)c1	nt	?	12µM*	nt	8.2µM*	nt
COc1ccc(S(=O)(=O)N2CCCCCC2)cc1C(=O)N(C)Cc1ccc(C(C)(C)C)cc1	?	-5%	?	-72*	?	?
O=C(NNc1ccc(O)cc1)c1ccc(Br)cc1	?	?	21µM*	31	12µM*	4.1µM*
CC(C)(C)NCC(O)COc1ccccc1C1CCCC1 (centres undefined)	?	-3%	?	-23	15µM*	?
C=CCSc1nnc2n(CCc3ccccc3)c(=O)c3c4c(sc3n12)COC(C)(C)C4	0%	134%	23µM*	-12	?	0%
CC(NC(=O)C12CC3CC(CC(C3)C1)C2)C(=O)N/N=C/C1=C(N2CCOCC2)C(=C\c2ccccc2)/CC1 (centres undefined)	-15%	-25%	?	-23	21µM*	?
O=C(c1cc(S(=O)(=O)N2CCOCC2)ccc1F)N(CCc1ccccc1)Cc1ccccc1	-8%	-20%	?	?	23µM*	-2%
CCn1nnnc1SCC(=O)Nc1cccc(NC(C)=O)c1	-6%	?	-22%	0	-17%	10%
CC1C(=O)N(Cc2cn(Cc3ccco3)nn2)CCS(=O)(=O)N1Cc1ccc(-c2ccncc2)cc1 (centres undefined)	2%	-25%	?	6	21µM*	3%
Cc1cccc(C)c1NC(=O)CN1CCN(C(=O)CNC(=O)c2ccc(-c3ccccc3)cc2)CC1	2%	-11%	?	29	16µM*	?
CCOC(=O)c1ccc(N2C(=O)c3n[nH]c(-c4ccco4)c3C2c2cccnc2)cc1 (centres undefined)	nt	12%	nt	nt	nt	nt
CCCCCCSc1cccc(-c2nc3ccc(Cl)cn3c2NCCCC)c1	6%	?	16µM*	3	13µM*	0%
COc1ccccc1CNc1nc(-c2ccco2)nn1S(=O)(=O)c1ccccc1	nt	-13%	nt	nt	nt	nt
Cn1nc(C(=O)OCC(=O)c2ccc(C3CCCCC3)cc2)c2ccccc2c1=O	nt	27%	nt	nt	nt	nt
SMILES	HT1080-NT tox	12-LOX inh	DT40 TDP1 CPT	IL1B secr inh	DT40 TDP1 no CPT	HT1080 IDH1KD tx
COc1cc([C@@H]2c3cc4c(cc3[C@@H](O[C@@H]3O[C@@H]5CO[C@@H](c6cccs6)O[C@@H]5[C@H](O)[C@@H]3O)[C@H]3COC(=O)[C@H]23)OCO4)cc(OC)c1O	nt	-1%[57.4 µM]	nt	nt	nt	nt
COc1ccc2c(c1)C(CC(C)=O)N(c1ccc(-c3cccnc3)cc1)C(c1ccsc1)=C2 (centres undefined)	-6%	4%	?	6	?	-18%
Cc1ccc(C(=O)CC2(O)C(=O)N(CCc3ccccc3)c3ccc(Cl)cc32)cc1 (centres undefined)	nt	?	21µM*	nt	23µM*	nt
Cc1cccnc1C(C)NC(=O)C1(Oc2ccc(Cl)cc2)CCNCC1 (centres undefined)	nt	56%	nt	nt	nt	nt
O=C(CNc1cccc(S(=O)(=O)N2CCOCC2)c1)N1CCN(C(=O)c2cccs2)CC1	nt	6%	nt	nt	nt	nt
CCc1ccc(NC(=O)c2cc(S(=O)(=O)N3CCCCCC3)ccc2F)cc1	nt	?	?	nt	18µM*	nt
Cc1cc(C(=O)OCC(=O)NCC(F)(F)F)c2ccccc2n1	nt	-1%	nt	nt	nt	nt
COc1ccc(N2CCN(C(=O)CSc3ccc([N+](=O)[O-])cc3)CC2)cc1	13%	-16%	?	-10	23µM*	-3%
CCOCCN1C(=O)COC[C@@H]1[C@H](O)c1ccc(NC(=O)Cc2ccccc2)cc1	nt	18%[176 µM]	nt	nt	nt	nt
CCOC(=O)c1c(C2CC2)csc1NC(=O)COC(=O)c1ccc[n+]([O-])c1	1%	-25%	-30%	-3	?	1%
CCOC(=O)N1CCN(C(=O)c2cc(COc3ccc(F)cc3F)on2)CC1	1%	1%	?	8	?	-4%
O=C(c1cc(C2CC2)nn1-c1ccccc1)N1CCN(Cc2ccc(Cl)cc2)CC1	-28%	-18%	18µM*	-17	12µM*	-6%
CCCCn1c(=N)n(CC(O)COc2cccc(C)c2)c2ccccc21 (centres undefined)	?	-13%	12µM*	-94*	13µM*	?
COc1cccc(CN2CCCN(S(=O)(=O)c3ccccc3)CCC(=O)NCC2)n1	nt	35%	nt	nt	nt	nt
Clc1ccc(CN2CCC(CNc3ncnc4onc(-c5ccc(Cl)cc5)c34)CC2)cc1	nt	?	?	nt	23µM*	nt
C/C(N)=C(/C#N)C(NC(=O)c1ccco1)(C(F)(F)F)C(F)(F)F	nt	3%	nt	nt	nt	nt
